Assay results published in PubChem BioAssay (NCATS).
Inconclusive results are not listed. Activity calls are given as the source filed them. The call rests on the fitted dose curve; in most records, active means well fitted inhibition curve with a large enough effect; inconclusive means small, poorly fitted or top-dose-only effect; inactive means flat fitted curve, though single readings scatter.

Columns and labels:
[1] = biological target: Glutathione peroxidase 1 (Homo sapiens) (UniProt P07203); assay: Primary qHTS Assay for Inhibitors of Recombinant Selenoprotein Glutathione Peroxidase 1 (GPX1) (AID 1845191); further: nearly all actives have a fitted effect of over 65% in size
Sequence of Glutathione peroxidase 1 (Homo sapiens) (P07203 whole entry, looked up): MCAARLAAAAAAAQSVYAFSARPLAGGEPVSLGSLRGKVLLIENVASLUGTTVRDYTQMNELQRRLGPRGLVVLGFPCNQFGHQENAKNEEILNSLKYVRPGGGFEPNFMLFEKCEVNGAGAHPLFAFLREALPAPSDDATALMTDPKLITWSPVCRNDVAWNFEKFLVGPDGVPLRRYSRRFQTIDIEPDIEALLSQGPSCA
Procedure, shortened: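 GPX1 10 nM, GR 100 nM, GSH 1 mM, NADPH 0.5 mM, CHP 0.5 mM (final). 30-min cpd preincubation, RT. Ex340/Em450 read t=0, t=15 min.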

[2] = biological target: Phospholipid hydroperoxide glutathione peroxidase GPX4 (Homo sapiens) (UniProt P36969); assay: Primary qHTS Assay for Inhibitors of Recombinant Selenoprotein Glutathione Peroxidase 4 (GPX4) (AID 1845192); further: nearly all actives have a fitted effect of over 65% in size; on activity change, negative = inhibition: series mostly up to about 50 µM; on the % scale 0 is the no-effect control and ±100 the full control effect
Sequence of Phospholipid hydroperoxide glutathione peroxidase GPX4 (Homo sapiens) (P36969 whole entry, looked up): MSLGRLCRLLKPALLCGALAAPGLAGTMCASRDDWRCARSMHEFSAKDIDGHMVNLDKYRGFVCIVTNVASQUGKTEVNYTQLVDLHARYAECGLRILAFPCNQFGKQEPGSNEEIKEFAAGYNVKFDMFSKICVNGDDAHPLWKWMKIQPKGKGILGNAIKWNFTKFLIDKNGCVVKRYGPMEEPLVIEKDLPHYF
Procedure, shortened: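 qHTS, GR-coupled: GPX4 200 nM + cpd 30 min RT → GSH 1 mM, NADPH 0.5 mM, GR 100 nM → CHP 0.5 mM start; fluor 340/450 at t0 and t15 min; no-enzyme wells as control.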

[3] = biological target: Luciferin 4-monooxygenase (Photinus pyralis) (UniProt P08659); assay: Primary firefly luciferase (FLuc) qHTS assay for identification of artifact compounds. (AID 1845220); further: nearly all actives have a fitted effect of over 60% in size;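 on activity change, negative = inhibition: series mostly up to about 54 µM; plate controls were DMSO vehicle for no effect and no enzyme for full effect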
Procedure, shortened: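 qHTS, 15 min compound preincubation with substrate (10 uM luciferin, 10 uM ATP) at RT, then 10 nM FLuc; 5 min; luminescence; % inhibition vs no-enzyme/DMSO controls, 4-parameter Hill fit.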

O=C(O)CCc1cc2ccoc2cc1O[C@@H]1O[C@H](CO[C@@H]2OC[C@](O)(CO)[C@H]2O)[C@@H](O)[C@H](O)[C@H]1O
inactive: Potency [1] | Potency [2] | Potency [3]

COC12CC3C(C(C)C1=CC(=O)O2)C(O)C(OC(C)=O)C1C(C)(C)C(OC(C)=O)CCC31C (configuration not stated)
inactive: Potency [1] | Potency [2] | Potency [3]

CC(C)(O)C1CCC2(C)C3C(O)C4C(C13)C42CO (configuration not stated)
inactive: Potency [1] | Potency [2] | Potency [3]

O=C(/C=C/c1ccc(O)cc1)OCC1=C[C@@H](O)[C@@H]2C=CO[C@@H](O[C@@H]3O[C@H](CO)[C@@H](O)[C@H](O)[C@H]3O)[C@H]12
inactive: Potency [1] | Potency [2] | Potency [3]

COc1ccc(/C=C/C(=O)O[C@H]2[C@@H]3C=CO[C@@H](O[C@@H]4O[C@H](CO)[C@@H](O)[C@H](O)[C@H]4O)[C@@H]3[C@@]3(CO)O[C@@H]23)cc1O
inactive: Potency [1] | Potency [2] | Potency [3]

CCOC(=O)c1c(C)nn(-c2cccc([N+](=O)[O-])c2)c1C
inactive: Potency [1] | Potency [2] | Potency [3]

O=C(c1ccc(NS(=O)(=O)c2cccc3cccnc23)cc1)N1CCN(CC2CC2)CC1
inactive: Potency [1] | Potency [2] | Potency [3]

CC1OC(OC2C(C)OC(OC3C(OC(=O)/C=C/c4ccc(O)cc4)C(CO)OC(OC4(COC(=O)/C=C/c5ccc(O)cc5)OC(CO)C(O)C4O)C3OC3OCC(O)(CO)C3O)C(O)C2O)C(O)C(O)C1O (configuration not stated)
inactive: Potency [1] | Potency [2] | activity change, negative = inhibition [3] -0.562% [at 11.6 µM]

C=C(C(=O)OC)C1CCC2(C)C(O[C@@H]3O[C@H](CO)[C@@H](O)[C@H](O)[C@H]3O)CC(=O)C(C)C2C1O (some centres not stated)
inactive: Potency [1] | Potency [2] | Potency [3]
